Source: PubChem BioAssay
Hits are enriched below; roughly 3.9% of the tested compounds scored in any of these assays.
Bead autofluor: counter-screen for toxin protease inhibitors: compound fluorescence. compound autofluorescence counterscreen, microsphere flow cytometry; stronger effect = higher value. fluorescence intensity (test concentration not listed). 360,000 compounds, 3.1% hits; in the data active = fluorescence intensity above about 16000; inconclusive = no clear call, values can overlap the other calls
SARS 3CLpro inh: SARS-CoV 3CLpro protease inhibition; P0C6X7; inhibition, % at 6 µM; recombinant SARS-CoV 3CLpro, quenched FRET peptide cleavage; 290,000 compounds, 0.14% hits; AID 1706; in the data active = inhibition above about 12%
BoNT F protease: BoNT F light chain protease inhibition. Multiplex microsphere protease cleavage assay, flow cytometry. inhibition, % at 10 µM. 360,000 compounds, 0.22% hits. AID 588497; in the data active = inhibition above about 35%, passing the limit was not always enough; inconclusive = no clear call, values can overlap the other calls; also: plate controls were buffer without enzyme for full effect and enzyme alone for no effect
CCHF vOTU inh: CCHFV vOTU protease inhibition | 370,000 compounds, 0.55% hits | inhibition, % at 11.5 µM | Pep-AMC fluorescence | AID 651958; in the data active = inhibition above about 30%; also: 0% = vehicle wells with enzyme and 100% = no enzyme wells
BoNT A protease: BoNT A light chain protease inhibition | multiplex microsphere protease substrate cleavage, flow cytometry | inhibition, % at 10 µM | 360,000 compounds, 0.17% hits; also: plate controls were buffer without enzyme for full effect and enzyme alone for no effect
Anthrax LF prot: blocks Bacillus anthracis lethal factor protease; P15917; multiplex microsphere protease cleavage assay, LF; inhibition, % at 10 µM; 360,000 compounds, 0.12% hits; also: plate controls were buffer without enzyme for full effect and enzyme alone for no effect
Target sequence (P15917 whole entry, looked up): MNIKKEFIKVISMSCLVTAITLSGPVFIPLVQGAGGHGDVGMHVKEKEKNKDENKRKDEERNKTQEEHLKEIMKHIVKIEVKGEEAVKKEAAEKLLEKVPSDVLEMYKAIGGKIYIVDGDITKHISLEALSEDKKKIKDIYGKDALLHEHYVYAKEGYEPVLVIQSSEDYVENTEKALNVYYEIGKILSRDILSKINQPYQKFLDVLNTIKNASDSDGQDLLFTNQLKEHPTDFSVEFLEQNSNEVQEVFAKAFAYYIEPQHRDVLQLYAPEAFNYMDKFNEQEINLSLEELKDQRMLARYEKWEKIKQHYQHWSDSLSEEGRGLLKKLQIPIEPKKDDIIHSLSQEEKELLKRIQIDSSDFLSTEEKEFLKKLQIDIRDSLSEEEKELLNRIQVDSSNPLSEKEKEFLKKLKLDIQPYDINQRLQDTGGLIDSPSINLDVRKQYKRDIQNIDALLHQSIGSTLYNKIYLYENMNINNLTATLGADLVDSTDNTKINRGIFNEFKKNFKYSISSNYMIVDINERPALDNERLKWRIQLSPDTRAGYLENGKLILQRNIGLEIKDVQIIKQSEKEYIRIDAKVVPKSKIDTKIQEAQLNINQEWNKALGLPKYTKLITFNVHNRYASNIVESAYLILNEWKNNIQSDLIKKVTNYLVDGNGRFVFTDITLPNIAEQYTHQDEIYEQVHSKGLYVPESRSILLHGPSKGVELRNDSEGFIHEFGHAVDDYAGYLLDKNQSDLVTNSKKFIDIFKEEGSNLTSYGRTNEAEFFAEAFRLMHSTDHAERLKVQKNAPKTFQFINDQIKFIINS
BoNT-A LC CP1: BoNT/A light chain protease inhibition; shares compounds with BoNT F protease; multiplex microsphere protease assay, flow cytometry; inhibition, % at 10 µM; 720 compounds, 3% hits; AID 602139; in the data active = inhibition above about 32%
BoNTF LC inh 1: inhibitors of Botulinum neurotoxin F light chain protease. shares compounds with BoNT F protease. multiplex microsphere protease cleavage assay, flow cytometry. inhibition, % at 10 µM. 720 tested, under 10 active; call rule not given here
Anthrax LF CP1: blocks anthrax lethal factor protease. 720 tested, under 10 active. inhibition, % at 10 µM. shares compounds with BoNT F protease. AID 602142. multiplex microsphere protease cleavage assay, LF; call rule not given here
An asterisk follows results filed as active; ? = inconclusive; . = not tested or not shown. Rule as the data show it, unless noted: active = inhibition above about 30%; inconclusive = no clear call, values can overlap the other calls; inactive = below that.

SMILES	Bead autofluor	SARS 3CLpro inh	BoNT F protease	CCHF vOTU inh	BoNT A protease	Anthrax LF prot	BoNT-A LC CP1	BoNTF LC inh 1	Anthrax LF CP1
COCCCNC(=O)C(Cc1ccccc1)NS(=O)(=O)c1ccc2c(c1)c(=O)n(C)c(=O)n2C (centres undefined)	7854	3	52*	-2	6	-4	0	-6	-3
O=C(c1ccccc1NS(=O)(=O)c1ccccc1)N1CCCCCC1	3317	-2	4	16	-5	-14	.	.	.
COc1cccc(S(=O)(=O)NCc2ccc(C(=O)NCC3CCCO3)cc2)c1 (centres undefined)	10761	4	38*	-3	29	-19	-1	-3	0
COCCNc1nnc(SCC(=O)c2c[nH]c3ccccc23)s1	5036	-2	-19	3	52*	17	10	-14	13
COc1cc(NC(=O)CCc2nc(-c3cccs3)no2)cc(OC)c1OC	3912	-4	42*	-10	2	8	0	-5	1
CCOC(=O)[C@@]12CN(C(=O)OC(C)(C)C)CC=C1N(Cc1ccc(OC)cc1)C(=O)[C@H]2CC(=O)NCc1cccs1	.	.	.	10	.	.	.	.	.
COc1ccc(OC)c(Nc2nc(NCCCN(C)C)nc(N)c2[N+](=O)[O-])c1	3678	-1	?	-2	1	31*	1	-5	-3
CCc1ccc(C(=O)CN2C(=O)NC3(CCCCCC3)C2=O)cc1	5069	.	43*	15	12	11	0	-1	-2
CCN(C(=O)c1ccc(C)c(Br)c1)c1ccccc1	2754	5	60*	-4	6	1	-1	-2	0
CCn1c(SCC(=O)NN=Cc2c(C)nn(-c3ccccc3)c2C)nnc1-c1ccc(OC)c(OC)c1	.	.	.	-2	.	.	.	.	.
O=C(c1cccs1)c1ccc(-c2cccs2)s1	3150	-2	11	-8	33*	35*	23	0	20
O=C(Nc1nc(-c2ccccc2)c(-c2ccccc2)s1)c1ccc(S(=O)(=O)N2CCCC2)cc1	15385	-2	1	19	3	-4	-1	-2	0
CCn1c2ccccc2c2nc3cc(OC)c(OC)cc3nc21	5340	2	32	-4	50*	23	23	4	9
COCCCn1c(N)c(C(=O)OC(C)COC)c2nc3ccccc3nc21 (centres undefined)	2496	-4	-2	-216	1	-1	.	.	.
Cc1cc(=O)oc2c(CN3CCCC3)c(O)c(Cl)cc12	3914	-1	10	-409	-3	30*	1	-5	1
COc1ccccc1CNC(=O)Nc1cccs1	3241	-3	-10	-5	0	1	.	.	.
Cc1ccc(/C=N\NC(=O)CN2CCN(S(=O)(=O)c3ccc(Br)cc3)CC2)s1	.	.	.	-1	.	.	.	.	.
CCCCCCCCNC(=O)c1cnccn1	10727	0	-5	-13	-1	0	.	.	.
CC(=O)c1c(C)nc(-c2ccc(Cl)cc2)nc1N	2357	1	50*	5	5	1	5	24	5
CCOC(=O)c1c(NC(=S)N2CCOCC2)sc(C)c1C	3766	4	48*	-1	2	5	-3	-6	-3
COCCCn1cnn2c(=O)c3ccccc3nc2c1=O	.	.	.	-1	.	.	.	.	.
CCOC(=O)N1CCN(C(=O)C[C@H]2C[C@@]3(C(=O)OC)C(=C[C@H](C(C)C)O[C@@H]3C3CC3)N(CCc3ccc(OC)c(OC)c3)C2=O)CC1	.	.	.	1	.	.	.	.	.
c1ccc(Cn2c(SC3CCCCC3)nnc2-c2cccnc2)cc1	.	.	.	2	.	.	.	.	.
COc1ccc(-n2c(C)nnc2SCC(=O)N2CCOCC2)cc1	3824	2	47*	1	-4	0	1	2	-2
Cc1ccccc1Cn1cc(CN2[C@@H](CC(C)C)COc3cc(Br)ccc3S2(=O)=O)nn1	.	.	.	3	.	.	.	.	.
SMILES	Bead autofluor	SARS 3CLpro inh	BoNT F protease	CCHF vOTU inh	BoNT A protease	Anthrax LF prot	BoNT-A LC CP1	BoNTF LC inh 1	Anthrax LF CP1
C=CCc1ccc(OCCOc2cccc3ccc(C)nc23)c(OC)c1	9218	1	53*	-16	46*	-8	-2	-3	-3
O=C1CN(C(=O)C2CC2)c2ccccc2N1	4674	-2	37*	3	1	0	0	-1	-1
Cc1ccc(NC(=O)CN(C)C(=O)c2ccccc2OCc2c(C)noc2C)cc1	?	.	?	4	89*	?	0	0	-2
CC1CCC2(CC1)CCN(CCCOC(=O)NCc1ccc(Cl)cc1)C2=O (centres undefined)	.	.	.	12	.	.	.	.	.
CC12CC(c3ccccc3O1)C(/C(N)=N/NC(=O)c1ccc(F)cc1)C(=O)N2 (centres undefined)	2750	-2	-4	9	-1	0	.	.	.
Cc1ccc(C(=O)N(CCC2=CCCCC2)c2c(N)n(Cc3ccccc3)c(=O)[nH]c2=O)o1	5952	.	-5	22	31*	?	-2	-10	2
COc1ccc2c(c1)/C(=C/c1cnc[nH]1)C(=O)N2	6058	-3	2	8	0	-12	.	.	.
C[C@@H]1CN(c2ccc(N3CCNC[C@@H]3C)cc2C#N)C[C@H](C)O1	.	.	.	14	.	.	.	.	.
CCOc1cc(-c2nc(-c3ccc(C)nc3OC)no2)cc(OCC)c1OCC	5845	-1	-3	-2	0	-7	.	.	.
O=C(NCc1ccccn1)c1ccco1	2411	4	1	0	-1	1	.	.	.
Cc1occc1-c1nnc(SCC(=O)c2c[nH]c3ccccc23)n1C	4371	-3	27	5	54*	45*	-1	-8	3
Cc1ccc(S(=O)(=O)N2CCCN(c3nc4cc(C)ccc4cc3C#N)CC2)cc1	13376	-2	32	1	40*	16	12	-3	2
CC(=O)Nc1ccc(NC(=O)COC(=O)c2c(C)nn(-c3ccccc3)c2C)cc1	2061	-2	0	-10	0	-2	.	.	.
CCCCCN(C(=O)Cc1c(C)n(CCCCC)c2ccccc12)c1ccc(Oc2cccnc2)c(C)c1	.	.	.	8	.	.	.	.	.
Cc1ccc2c(n1)sc1c(-c3ccc(Br)cc3)c(C#N)c(N)nc12	?	3	16	0	44*	30	11	2	5
Cc1ccc2nc(SCC(=O)c3c[nH]c4ccccc34)[nH]c2c1	5287	-4	-17	8	58*	14	20	-19	17
COc1ccc(C(c2nnnn2CS(=O)(=O)c2ccc(C)cc2)N2CCN(Cc3ccccc3)CC2)cc1 (centres undefined)	4894	-3	34	1	-1	-1	1	-3	-1
c1ccc(-c2ncc3ccccn23)cc1	5898	-6	-2	-22	2	-1	0	-7	1
CC(=O)c1ccc(S(=O)(=O)Nc2ccc(C(=O)N3CCC3)cc2)cc1	4779	.	40*	13	-2	0	-1	-2	-4
COc1ccc(CCNC(=O)c2nnc(Cc3c(F)cccc3Cl)o2)cc1OC	3713	0	6	3	0	1	.	.	.
